Measurements from PubChem BioAssay (NCATS).
Results filed as inconclusive are left out. Activity calls are given as the source filed them. Unless noted, the call rests on the fitted dose curve; in most records, active means well fitted curve in the direction sought with a large enough effect; inconclusive means small, poorly fitted or top-dose-only effect, or another doubt; inactive means no such curve, though single readings can be large; an effect the other way counts as inactive or inconclusive.

Assays:
MKL-2 = assay: qHTS assay to identify novel small-molecules to repurpose for Merkel cell carcinoma treatment (AID 1296009); settings: MCC and control cell lines, CellTiter-Glo viability, 72 h; series mostly up to 46 µM; further: on the % scale 0 is the no-effect control and ±100 the full control effect; nearly all actives have a fitted effect of over 60% in size
Summary of the method: (§1)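 Dose-response viability screen; 72 hr exposure at 37 degree celsius; CellTiter-Glo added, 10 min room temperature, luminescence read; RLUs scaled between no-cell and DMSO wells.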

UISO = assay: as above; settings: MCC and control cell lines, CellTiter-Glo viability, 72 h; series mostly up to 46 µM
Summary of the method: as §1

WaGa = assay: as above; settings: MCC and control cell lines, CellTiter-Glo viability, 72 h; series mostly up to 46 µM
Summary of the method: as §1

C33A = assay: Primary qHTS to identify gynecologic anti-cancer compounds using libraries of approved drugs and bioactive compounds (AID 1345084); settings: Gynecologic cancer cell panel viability, ATPlite luminescence, 48 h; series mostly up to 57.5 µM; further: on the % scale 0 is the no-effect control and ±100 the full control effect; nearly all actives have a fitted effect of over 55% in size
Summary of the method: (§2)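 48 h compound exposure at 37 C, 5% CO2; five-point qHTS. ATPlite luminescence readout of cell ATP.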

CAOV3 = assay: as above; settings: Gynecologic cancer cell panel viability, ATPlite luminescence, 48 h; series mostly up to 57.5 µM
Summary of the method: as §2

CASKI = assay: as above; settings: Gynecologic cancer cell panel viability, ATPlite luminescence, 48 h; series mostly up to 57.5 µM
Summary of the method: as §2

Es-2 = assay: as above; settings: Gynecologic cancer cell panel viability, ATPlite luminescence, 48 h; series mostly up to 57.5 µM
Summary of the method: as §2

HeLa = assay: as above; settings: Gynecologic cancer cell panel viability, ATPlite luminescence, 48 h; series mostly up to 57.5 µM
Summary of the method: as §2

Hek293T = assay: as above; settings: Gynecologic cancer cell panel viability, ATPlite luminescence, 48 h, control line for the selectivity index; series mostly up to 57.5 µM
Summary of the method: as §2

JEG-3 = assay: as above; settings: Gynecologic cancer cell panel viability, ATPlite luminescence, 48 h; series mostly up to 57.5 µM
Summary of the method: as §2

OV90 = assay: as above; settings: Gynecologic cancer cell panel viability, ATPlite luminescence, 48 h; series mostly up to 57.5 µM
Summary of the method: as §2

PA-1 = assay: as above; settings: Gynecologic cancer cell panel viability, ATPlite luminescence, 48 h; series mostly up to 57.5 µM
Summary of the method: as §2

SKOV3 = assay: as above; settings: Gynecologic cancer cell panel viability, ATPlite luminescence, 48 h; series mostly up to 57.5 µM
Summary of the method: as §2

Tov-21-G = assay: as above; settings: Gynecologic cancer cell panel viability, ATPlite luminescence, 48 h; series mostly up to 57.5 µM
Summary of the method: as §2

Tov112D = assay: as above; settings: Gynecologic cancer cell panel viability, ATPlite luminescence, 48 h; series mostly up to 57.5 µM
Summary of the method: as §2

[1] = Drug repurposing screens with cells derived from glioblastoma tumor samples (AID 1345199); settings: GBM patient neurospheres viability, ATP luminescence, 48 h; further: on the % scale 0 is the no-effect control and ±100 the full control effect; nearly all actives have a fitted effect of over 40% in size
Summary of the method: (§3)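 Primary testing used CD133+ neurospheres from four GBM patients, seven concentrations, 48 h exposure and ATP-based viability; confirmation added three slower-growing patient lines.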

astro = assay: as above; settings: viability, ATP luminescence, 48 h; series mostly up to 45.9 µM
Summary of the method: as §3

[2] = biological target: Nuclear receptor subfamily 1 group I member 2 (Rattus norvegicus) (UniProt Q9R1A7); assay: qHTS assay for small molecule activators of the rat pregnane X receptor (rPXR) signaling pathway (AID 651751; call rule not given here; further: 0% is about no effect); settings: rPXR reporter cells, luciferase (One-Glo), 24 h
Chain of Nuclear receptor subfamily 1 group I member 2 (Rattus norvegicus) (Q9R1A7 whole entry, looked up): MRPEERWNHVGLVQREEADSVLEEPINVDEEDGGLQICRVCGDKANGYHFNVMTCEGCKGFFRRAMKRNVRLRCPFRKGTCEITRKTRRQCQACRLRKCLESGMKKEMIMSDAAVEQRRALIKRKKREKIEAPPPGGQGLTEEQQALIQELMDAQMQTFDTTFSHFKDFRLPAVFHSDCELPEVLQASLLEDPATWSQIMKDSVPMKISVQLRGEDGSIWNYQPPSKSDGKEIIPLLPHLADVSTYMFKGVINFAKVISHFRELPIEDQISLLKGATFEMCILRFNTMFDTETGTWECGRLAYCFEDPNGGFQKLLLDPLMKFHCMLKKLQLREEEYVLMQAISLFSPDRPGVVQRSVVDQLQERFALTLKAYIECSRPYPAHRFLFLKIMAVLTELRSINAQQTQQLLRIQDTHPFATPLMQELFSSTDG

[3] = at 45.9 µM (top of the series), tumour line B
[4] = at 45.9 µM (top of the series), tumour line D
[5] = at 46 µM (top of the series), tumour line A
[6] = at 46.1 µM (top of the series), tumour line C
[7] = at 20 µM (top of the series), tumour line C
[8] = at 21.2 µM (top of the series), tumour line B
[9] = at 21.2 µM (top of the series), tumour line D
[10] = at 21.3 µM (top of the series), tumour line A

O=S(=O)(O)c1cc(I)c(O)c2ncccc12
inactive: Potency (MKL-2) | Potency (UISO) | Potency (WaGa) | Potency (C33A) | Potency (CAOV3) | Potency (CASKI) | Potency (Es-2) | Potency (HeLa) | Potency (Hek293T) | Potency (JEG-3) | Potency (OV90) | Potency (PA-1) | Potency (SKOV3) | Potency (Tov-21-G) | Potency (Tov112D) | activity, negative = cell killing [1, 3] -21.6% | activity, negative = cell killing [1, 4] -2.75% | Potency (astro)

N[C@@H](CSSC[C@H](N)C(=O)O)C(=O)O
inactive: activity change, negative = cytotoxicity (MKL-2) 18.8% [at 0.597 µM] | activity change, negative = cytotoxicity (UISO) 9.88% [at 0.597 µM] | activity change, negative = cytotoxicity (WaGa) 9.72% [at 0.597 µM] | activity change, negative = cytotoxicity (C33A) 7.09% [at 0.462 µM] | activity change, negative = cytotoxicity (CAOV3) -5.94% [at 0.462 µM] | activity change, negative = cytotoxicity (CASKI) 7.1% [at 0.462 µM] | activity change, negative = cytotoxicity (Es-2) -1.97% [at 0.462 µM] | activity change, negative = cytotoxicity (HeLa) 1.97% [at 0.462 µM] | activity change, negative = cytotoxicity (Hek293T) 4.09% [at 0.462 µM] | activity change, negative = cytotoxicity (JEG-3) -2.56% [at 0.462 µM] | activity change, negative = cytotoxicity (OV90) 16.5% [at 0.462 µM] | activity change, negative = cytotoxicity (PA-1) -8.19% [at 0.462 µM] | activity change, negative = cytotoxicity (SKOV3) 0% [at 0.462 µM] | activity change, negative = cytotoxicity (Tov-21-G) 3.42% [at 0.462 µM] | activity change, negative = cytotoxicity (Tov112D) 1.24% [at 0.462 µM] | activity, negative = cell killing [1, 3] 7.37% | activity, negative = cell killing [1, 4] 8.78% | activity, negative = cell killing [1, 5] 8.9% | activity, negative = cell killing [1, 6] -5.12% | Potency (astro)

Cc1cccc(Nc2cc(Cl)nc(SCC(=O)O)n2)c1C
inactive: Potency (MKL-2) | Potency (UISO) | Potency (WaGa) | Potency (C33A) | Potency (CAOV3) | Potency (CASKI) | Potency (Es-2) | Potency (HeLa) | Potency (Hek293T) | Potency (JEG-3) | Potency (OV90) | Potency (PA-1) | Potency (SKOV3) | Potency (Tov-21-G) | Potency (Tov112D) | activity, negative = cell killing [1, 3] -5.07% | activity, negative = cell killing [1, 4] -15.1% | activity, negative = cell killing [1, 5] -33.3% | activity, negative = cell killing [1, 6] 0.18% | Potency (astro) | max response [2] -4.85%

Cc1ncc([N+](=O)[O-])n1CC(O)CCl (centres undefined)
inactive: Potency (MKL-2) | Potency (UISO) | Potency (WaGa) | Potency (C33A) | Potency (CAOV3) | Potency (CASKI) | Potency (Es-2) | Potency (HeLa) | Potency (Hek293T) | Potency (JEG-3) | Potency (OV90) | Potency (PA-1) | Potency (SKOV3) | Potency (Tov-21-G) | Potency (Tov112D) | activity, negative = cell killing [1, 7] -11.2% | activity, negative = cell killing [1, 8] -18% | activity, negative = cell killing [1, 9] -1.81% | activity, negative = cell killing [1, 10] -11.7% | Potency (astro)

Cc1cccc(C)c1NC(=O)CN(CC(=O)O)CC(=O)O
inactive: Potency (MKL-2) | Potency (UISO) | Potency (WaGa) | Potency (C33A) | Potency (CAOV3) | Potency (CASKI) | Potency (Es-2) | Potency (HeLa) | Potency (Hek293T) | Potency (JEG-3) | Potency (OV90) | Potency (PA-1) | Potency (SKOV3) | Potency (Tov-21-G) | Potency (Tov112D) | activity, negative = cell killing [1, 3] 1.75% | activity, negative = cell killing [1, 4] -3.71% | activity, negative = cell killing [1, 5] -11.4% | activity, negative = cell killing [1, 6] -3.39% | Potency (astro)

C[C@@H]1C[C@H]2[C@@H]3C[C@H](F)C4=CC(=O)C=C[C@]4(C)[C@@]3(F)[C@@H](O)C[C@]2(C)[C@@]1(O)C(=O)CO
inactive: Potency (MKL-2) | Potency (UISO) | Potency (WaGa) | Potency (C33A) | Potency (CAOV3) | Potency (CASKI) | Potency (Es-2) | Potency (HeLa) | Potency (Hek293T) | Potency (JEG-3) | Potency (OV90) | Potency (PA-1) | Potency (SKOV3) | Potency (Tov-21-G) | Potency (Tov112D) | activity, negative = cell killing [1, 7] 17.9% | activity, negative = cell killing [1, 8] -15.7% | activity, negative = cell killing [1, 9] -7.98% | activity, negative = cell killing [1, 10] -20.6% | Potency (astro)
